In PubChem BioAssay (NCATS):
Results filed as inconclusive are left out. A number with no mark means an inactive call. Calls of active or inactive are those of the source. The call rests on the fitted dose curve; in most records, active means well fitted inhibition curve with a large enough effect; inconclusive means small, poorly fitted or top-dose-only effect; inactive means flat fitted curve, though single readings scatter.

Tests used:
[1] = test system: HEK293; assay: Cytotoxic Profiling of Annotated Libraries Using Quantitative High-Throughput Screening (AID 1296008); conditions: Five cell lines viability, CellTiter-Glo ATP luminescence, 48-72 h; max response: hits give low values; further: potency means the concentration at half of the fitted maximal effect; on max response: on the % scale 0 is the no-effect control and ±100 the full control effect
Method in brief: (§1)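 Cells exposed to compounds for 48 or 72 hr at 37 degrees Celsius. Viability read as ATP-coupled luminescence with CellTiter-Glo after 10 min at room temperature.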

[2] = test system: KB-3-1; assay: as above; conditions: Five cell lines viability, CellTiter-Glo ATP luminescence, 48-72 h; max response: hits give low values
Method in brief: as §1

[3] = test system: NIH3T3; assay: as above; conditions: Five cell lines viability, CellTiter-Glo ATP luminescence, 48-72 h; max response: hits give low values
Method in brief: as §1

[4] = test system: HaCat; assay: as above; conditions: Five cell lines viability, CellTiter-Glo ATP luminescence, 48-72 h; max response: hits give low values
Method in brief: as §1

[5] = test system: HACAT; assay: qHTS assay to identify novel small-molecules to repurpose for Merkel cell carcinoma treatment (AID 1296009); conditions: MCC and control cell lines, CellTiter-Glo viability, 72 h; series mostly up to 44.8 µM
Method in brief: (§2)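 Dose-response viability screen; 72 hr exposure at 37 degree celsius; CellTiter-Glo added, 10 min room temperature, luminescence read; RLUs scaled between no-cell and DMSO wells.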

[6] = test system: HEK293T; assay: as above; conditions: MCC and control cell lines, CellTiter-Glo viability, 72 h; at 44.8 µM (top of the series) unless noted
Method in brief: as §2
Further: nearly all actives have a fitted effect of over 60% in size.

Structure (SMILES): COc1cc(C(=O)NC2CCN(C)CC2)c(F)cc1Nc1ncc2c(n1)N(C1CCCC1)CC(F)(F)C(=O)N2C
- Potency [1]: 0.0184 µM (active)
- Potency [2]: 0.0103 µM (active)
- Potency [3]: 0.82 µM (active)

Structure (SMILES): Cc1ccc(C(=O)Nc2noc3ccccc23)cc1
- max response [4]: -29.9%
- outcome [2]: inactive

Structure (SMILES): CC1(C)CCC[C@@]2(C)C1[C@H](OC(=O)/C=C/C=C/C(=O)O)C=C1COC(=O)[C@@]12O (stereo partly specified)
- outcome [4]: inactive
- max response [2]: 0.106%
- outcome [3]: inactive
- Potency [5]: inactive

Structure (SMILES): Cc1cccc2c1NC(=O)C2(c1ccc(O)cc1)c1ccc(O)cc1
- max response [1]: -20.9%
- max response [2]: -4.45%
- max response [3]: -15.5%

Structure (SMILES): O=C(O)/C=C/c1ccc(-c2ccc(O)c(C34CC5CC(CC(C5)C3)C4)c2)cc1
- Potency [1]: 0.731 µM (active)
- Potency [2]: 2.06 µM (active)
- Potency [3]: 0.92 µM (active)

Structure (SMILES): COc1cc(O)c2c(c1)C1=CC(O)C(O)CC1(C)OC2=O (stereo unspecified)
- max response [1]: -5.55%
- outcome [2]: inactive
- max response [3]: -6.33%

Structure (SMILES): Cc1nc(Nc2n[nH]c3c2CN(C(=O)NC(CN(C)C)c2ccccc2)C3(C)C)c2sccc2n1 (stereo unspecified)
- Potency [1]: 0.0146 µM (active)
- Potency [2]: 1.84 µM (active)
- Potency [3]: 8.2 µM (active)

Structure (SMILES): C#CC[C@H](c1nc2cc(Cl)ccc2c(=O)n1Nc1ccccc1)N(CCCN)C(=O)c1cccc(Cl)c1F
- Potency [2]: 0.92 µM (active)
- Potency [3]: 10.3 µM (active)

Structure (SMILES): COc1ccc(-c2ccc3c(N4CCOCC4)nc(N4CC(C)OC(C)C4)nc3n2)cc1CO (stereo unspecified)
- Potency [1]: 1.16 µM (active)
- Potency [2]: 1.64 µM (active)
- Potency [3]: 1.84 µM (active)

Structure (SMILES): O=C(Nc1ccc(S(=O)(=O)C(F)(F)F)cc1)C1=CCN(c2ncccc2C(F)(F)F)CC1
- Potency [1]: 8.2 µM (active)
- Potency [2]: 23.1 µM (active)
- Potency [3]: 16.4 µM (active)

Structure (SMILES): COC1=CC(=O)CC(C)C12Oc1cc(OC)cc(O)c1C2=O (stereo unspecified)
- max response [4]: 4.13%
- outcome [2]: inactive
- outcome [3]: inactive

Structure (SMILES): C[C@@H]1C[C@H]2O[C@@H]2/C=C\C=C\C(=O)Cc2c(Cl)c(O)cc(O)c2C(=O)O1
- Potency [1]: 0.0873 µM (active)
- Potency [2]: 1.1 µM (active)
- Potency [3]: 1.74 µM (active)

Structure (SMILES): CN(C)CCCCC(=O)Nc1ccc(NC(=S)NC(=O)c2ccc(C(C)(C)C)cc2)cc1
- Potency [2]: 14.6 µM (active)
- Potency [3]: 7.31 µM (active)

Structure (SMILES): O=C(Nc1ccc(-c2ccncc2)cc1)N[C@H](CO)c1ccccc1
- max response [1]: -14.1%
- outcome [2]: inactive
- max response [3]: -5.95%

Structure (SMILES): C/C=C/C=C/C=C/C(=O)OC1C=C(C=O)C(O)(C(=O)O)C2(C)CCCC(C)(C)C12 (stereo unspecified)
- max response [1]: 1.26%
- max response [2]: 7.06%
- max response [3]: 3.49%

Structure (SMILES): NC(=O)c1cccc2cn(-c3ccc(C4CCCNC4)cc3)nc12 (stereo unspecified)
- Potency [1]: 7.31 µM (active)
- max response [2]: -7.35%
- max response [3]: -14%

Structure (SMILES): NCc1ccc(Nc2ncc(F)c(Nc3ccccc3)n2)cc1
- Potency [1]: 20.6 µM (active)
- Potency [2]: 8.2 µM (active)
- Potency [3]: 14.6 µM (active)

Structure (SMILES): N=c1nc2n(cc1F)C1OC(CO)C(O)C1O2 (stereo unspecified)
- Potency [1]: 5.17 µM (active)
- max response [2]: -7.19%
- Potency [3]: 2.06 µM (active)

Structure (SMILES): CCC1C(=O)OC23C=C[C@@H]4C(C(=O)O)=CO[C@H](O[C@@H]12)[C@@H]43 (stereo partly specified)
- max response [4]: 2.84%
- max response [2]: -1.99%
- max response [3]: 0.895%

Structure (SMILES): CC1=C(C(=O)O[C@@H]2O[C@H](COC3OCC(O)C(O)C3O)[C@@H](O)[C@H](O)[C@H]2O)C(C)(C)CCC1 (stereo partly specified)
- max response [1]: -9.72%
- max response [2]: -5.04%
- max response [3]: -7.14%

Structure (SMILES): Cc1ccc(NC(=O)Nc2cc(C(F)(F)F)ccc2F)cc1Nc1ccc2c(c1)NC(=O)/C2=C\c1ccc[nH]1
- Potency [1]: 11.6 µM (active)
- Potency [2]: 20.6 µM (active)
- Potency [3]: 18.4 µM (active)

Structure (SMILES): CCN(CC)CCN(Cc1ccc(-c2ccc(C(F)(F)F)cc2)cc1)C(=O)Cn1c(SCc2ccc(F)cc2)nc(=O)c2c1CCC2
- Potency [1]: 3.66 µM (active)
- Potency [2]: 20.6 µM (active)
- Potency [3]: 4.61 µM (active)

Structure (SMILES): Cc1ccc(S(=O)(=O)Nc2ccccc2N2CCCCC2)s1
- Potency [1]: 18.4 µM (active)
- max response [2]: -18.9%
- max response [3]: 2.48%

Structure (SMILES): C[C@@]1(O)[C@H](O)[C@@H](CO)O[C@H]1n1ccc(N)nc1=O
- outcome [1]: inactive
- outcome [2]: inactive
- outcome [6]: inactive

Structure (SMILES): O=C(c1ccc(/C=C/c2n[nH]c3ccccc23)cc1)N1CCNCC1
- Potency [1]: 20.6 µM (active)
- Potency [2]: 5.8 µM (active)
- Potency [3]: 4.61 µM (active)

Structure (SMILES): CC(=O)OC12COC1CC(O)C1(C)C(=O)C(O)C3=C(C)C(OC(=O)C(O)C(NC(=O)OC(C)(C)C)c4ccccc4)CC(O)(C(OC(=O)c4ccccc4)C21)C3(C)C (stereo unspecified)
- max response [1]: -76.3%
- Potency [2]: 0.0018 µM (active)
- Potency [3]: 0.0164 µM (active)
